Hits are enriched below; roughly 3.5% of the tested compounds scored in any of these assays.
eIF4E 4G PPI: eIF4E/eIF4G interaction inhibition in translation initiation; P63073+Q04637; TR-FRET eIF4E-eIF4GI(517-606) binding, 2 h; inhibition, % at 21.7 µM; 220,000 compounds, 0.37% hits; AID 782;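 active = inhibition above about 30%, limit read from the data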;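 also: 0% = full FRET control wells and 100% = background wells lacking eIF4GI fragment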
14-3-3 Bad PPI: disrupts binding of bovine 14-3-3 zeta to phospho-Bad peptide. P63103. inhibition, % at 21.7 µM. TR-FRET 14-3-3zeta/Dy647-pBad peptide displacement, 1 h. AID 781. 220,000 compounds, 0.71% hits;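 active = inhibition above about 70%, limit read from the data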;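 also: 0% = full 14-3-3 plus peptide FRET controls and 100% = background without 14-3-3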
Bim-Mcl-1: inhibitors of Bim-Mcl-1 interaction, human. Q07820. Bead-based flow cytometry, Bim peptide-Mcl-1 binding. inhibition, % at 10 µM. 190,000 compounds, 0.1% hits. AID 1009; in the data active = inhibition above about 40%;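 also: 0% = no compound tracer wells and 100% = peptide blocker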
Mcl1-Bid inh: Mcl-1/Bid interaction inhibition | Q07820 | inhibition, % at 21.7 µM | TR-FRET Mcl-1/Bid-Dy647 peptide binding, 1536-well | 220,000 compounds, 0.97% hits;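 active = compounds that cut the binding signal by more than half at the single screening dose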;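 also: His-tagged Mcl-1 with europium anti-His antibody binding Bid BH3 peptide; 0% = Mcl-1 plus peptide wells and 100% = peptide-only wells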
Hck Nef HTS: inhibitors of human Hck kinase activated by Nef. P08631. Recombinant Hck-YEEI plus Nef, Z-Lyte FRET kinase assay. inhibition, % at 20 µM. 220,000 compounds, 0.68% hits;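 active = Hck-Nef kinase inhibition above about 50%, limit read from the data; inactive = inhibition below that limit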;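 also: 0% = DMSO with Hck plus Nef and 100% = Hck alone without Nef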
Target sequence (P08631 whole entry, looked up): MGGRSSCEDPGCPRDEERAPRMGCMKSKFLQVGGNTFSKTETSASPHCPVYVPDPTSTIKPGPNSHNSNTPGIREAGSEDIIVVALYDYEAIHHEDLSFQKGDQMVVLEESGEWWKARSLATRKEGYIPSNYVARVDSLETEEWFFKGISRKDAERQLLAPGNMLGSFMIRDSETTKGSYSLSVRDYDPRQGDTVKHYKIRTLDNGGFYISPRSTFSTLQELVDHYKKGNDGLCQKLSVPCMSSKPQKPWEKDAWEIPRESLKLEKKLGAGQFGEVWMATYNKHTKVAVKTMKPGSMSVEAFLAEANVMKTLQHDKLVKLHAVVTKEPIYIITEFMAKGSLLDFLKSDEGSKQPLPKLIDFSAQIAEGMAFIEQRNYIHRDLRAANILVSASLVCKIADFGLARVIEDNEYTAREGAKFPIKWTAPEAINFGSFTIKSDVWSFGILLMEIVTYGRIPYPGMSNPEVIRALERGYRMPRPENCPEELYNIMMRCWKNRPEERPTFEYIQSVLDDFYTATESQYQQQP
Mcl1 Noxa PPI: Mcl-1/Noxa interaction inhibition; inhibition, % at 21.7 µM; TR-FRET Mcl-1/Noxa peptide binding, 2 h; Q07820; 220,000 compounds, 1.5% hits; AID 1022;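 active = compounds that cut the protein-peptide binding signal by more than 50% relative to plate controls in a single-dose test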;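 also: His-tagged Mcl-1 with rhodamine Noxa BH3 peptide and terbium anti-His antibody; 0% = Mcl-1 plus Noxa peptide wells and 100% = peptide-only wells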
Numbers without * were called inactive; nt = no result given; [ ] = another dose, or the depositor's remark.

SMILES	eIF4E 4G PPI	14-3-3 Bad PPI	Bim-Mcl-1	Mcl1-Bid inh	Hck Nef HTS	Mcl1 Noxa PPI
O=C(c1ccccc1F)N1CCN(CC2CC3C=CC2C3)CC1 (stereo unspecified)	19.7	81.4*	0.0	11.1	0.2	3.0
CN1CCN(c2ccc([N+](=O)[O-])cc2/C=N/NC(=O)c2ccc(F)cc2)CC1	-0.6	-7.0	-1.0	0.3	3.9	74.6*
CCCSC1=N/C(=C\C=C\c2ccco2)C(=O)S1	3.0	-0.9	0.0	4.8	32.3	76.5*
O=C(NNC(=O)c1c(F)cccc1F)c1ccccc1-n1cccc1	1.0	-6.1	-1.0	-21.6	6.7	-2.7
O=C(Nc1cccc(-c2ccc3nncn3n2)c1)c1ccco1	-7.4	-6.7	41.0*	-9.3	27.4	-6.0
Cc1ccc(OCC(=O)N2CCCC(CCC(=O)N(C)CCc3ccccn3)C2)cc1 (stereo unspecified)	2.3	-0.9	0.0	-8.1	20.6	2.1
CCc1ccc(NC(=O)Cc2c(C(=O)O)n(C)c3ccccc23)cc1	-4.5	-7.2	2.0	47.6	27.9	6.9
O=C(Nc1nnc(-c2ccccc2Cl)o1)c1cc2cc([N+](=O)[O-])ccc2s1	8.0	44.8	-2.0	35.4	3.2	55.1*
Cc1ccc(C(=O)OCC(=O)c2c[nH]c3ccccc23)cc1NC(=O)c1ccco1	-2.0	-0.2	0.0	-48.4	17.5	1.0
COc1cc(OC)cc(C(=O)NCC(=O)N2CCCCC2)c1	-1.0	-0.6	0.0	63.2*	2.7	13.3
COc1ccc(-c2ccc(-c3nnn(CC(=O)N4CCOCC4)n3)cc2)cc1	-7.3	43.8	0.0	1.5	0.5	8.7
CN(C(=O)c1ccc(C#N)cc1)c1nnc(-c2cnccn2)s1	5.7	43.3	nt	85.5*	22.2	38.2
Cc1ccc(S(=O)(=O)N2CCC(=O)N(C(COCc3ccc(C(F)(F)F)cc3)Cc3ccccc3)CC2)cc1 (stereo unspecified)	1.5	81.5*	0.0	-3.3	-4.0	-5.2
COc1ccc(C(=O)N/N=C/c2ccc(OC(=O)c3cccc4ccccc34)c([N+](=O)[O-])c2)cc1	5.6	18.2	-8.0	10.0	4.4	50.9*
O=c1cc(-c2ccccc2)c2cc(Cl)c(O)c(CN3CCOCC3)c2o1	-0.2	-2.6	nt	-42.2	-24.2	-2.6
O=S(=O)(Nc1cc(Sc2cccc3cccnc23)c(O)c2ccccc12)c1ccc(F)cc1	0.5	22.8	1.0	-28.3	3.0	51.1*
Fc1cccc(NCc2ccoc2)c1	6.7	82.5*	-4.0	1.1	-1.5	18.1
CC(C)Oc1ccc(OCCCN2CCCCCC2)cc1	-4.6	59.1	-3.0	54.2*	-1.3	-4.7
O=C(N/N=C/c1ccc(Br)s1)c1ccccc1[N+](=O)[O-]	0.5	6.6	-2.0	-24.9	6.7	2.0
CCCCOc1ccc(/C(O)=C2/C(=O)C(=O)N(Cc3cccnc3)C2c2ccncc2)c(C)c1 (stereo unspecified)	1.3	19.4	-2.0	9.0	4.7	13.8
CCOC(=O)N1CCN(Cc2c(F)cccc2F)CC1	1.5	13.9	-3.0	51.7*	-21.0	28.1
CC(C)(C)C1CCC(OCC(O)CN2CCN(c3ccccc3)CC2)CC1 (stereo unspecified)	2.5	74.8*	-3.0	-15.0	0.5	6.7
Cc1ccccc1N=Nc1ccc(O)c2ncccc12	-1.1	-4.7	4.0	-63.0	2.8	-34.6
COc1ccccc1C(=O)N/N=C/c1cnc2ccccc2n1	-3.6	-1.0	-5.0	-25.3	-20.1	10.4
O=C1NNC(c2ccccc2)=N/C1=C\c1ccccc1Cl	-2.0	2.6	nt	-9.3	4.3	-6.0
SMILES	eIF4E 4G PPI	14-3-3 Bad PPI	Bim-Mcl-1	Mcl1-Bid inh	Hck Nef HTS	Mcl1 Noxa PPI
O=C(NCCCO)Nc1ccc2nc(-c3ccco3)c(-c3ccco3)nc2c1	48.2*	28.0	31.0	54.8*	2.1	101.5*
CCCCN(CC)S(=O)(=O)c1ccc(C(=O)N=c2sc3cc(NC(C)=O)ccc3n2C)cc1	2.6	18.7	-5.0	-3.0	5.2	0.2
O=C(Cn1c(=S)[nH]c2ncccc2c1=O)NCCc1ccccc1	-0.5	-7.5	1.0	-29.4	18.6	11.4
Cc1ccc2c(c1)N/C(=C(\C=C(/Cl)[N+](=O)[O-])[N+](=O)[O-])N2	4.7	22.7	0.0	10.2	25.4	59.4*
C/C=C(\C)C(=O)Nc1cccc(C2=NOC3(C2)C[C@H](C(N)=O)N(C(=O)C(c2ccccc2)c2ccccc2)C3)c1 (stereo partly specified)	1.5	-0.5	nt	-44.7	23.1	-3.8
COC(=O)c1ccc(-c2ccc(C(c3c(C)[nH][nH]c3=O)c3c(C)[nH][nH]c3=O)o2)cc1	27.8	3.5	6.0	-74.0	27.5	68.3*
CC(=O)c1c(N=CN(C)C)nc(C)nc1-c1ccccc1	-5.3	-3.1	0.0	88.9*	1.9	10.8
CC(=O)Oc1ccc(-c2cccc(C(=O)NCCCO)c2)cc1	3.8	-1.7	-3.0	-4.4	2.8	-10.2
CC(CCn1cccn1)NC(=O)CCc1nnc(C2CCCCC2)o1 (stereo unspecified)	-1.8	-11.1	-3.0	-7.8	16.3	15.2
CC(=O)Nc1nc(-c2ccc(Cl)cc2)nc(C)c1C(C)=O	24.1	85.7*	-1.0	-13.1	0.8	20.3
COc1ccc(N2Nc3n[nH]c(N)c3N2)cc1	1.5	15.5	2.0	-6.1	11.1	55.6*
Cc1nc(-c2ccc(NC(=O)CC(C)C)cc2)cs1	2.7	14.9	0.0	19.8	-0.7	22.3
Cc1cc(S(=O)(=O)N2CCCC2)ccc1OCC(=O)NC1CCCC1	1.3	2.5	-2.0	-21.6	-7.0	23.5
CCOc1cc(C=O)ccc1OCC(N)=O	1.1	-13.6	-1.0	-19.8	16.8	17.0
CC(C)(O)P(=O)(O)CCc1ccccc1	-1.3	-0.4	nt	13.8	6.1	14.6
O=C1CC(c2ccccc2)CC2=C1C(c1ccccn1)Nc1ccccc1N2 (stereo unspecified)	-1.0	-4.2	-1.0	-4.3	1.3	13.9
c1ccc(N2CCN(C3CCSC3)CC2)cc1 (stereo unspecified)	-0.6	70.6*	0.0	17.4	-1.8	13.6
Cc1ccc2oc(=O)c3cnn(CC(=O)NC4CCCCC4C)c3c2c1 (stereo unspecified)	3.3	-8.1	0.0	65.2*	5.0	-5.6
Cc1ccc(C2=NN(C(=O)CCC(=O)O)C(c3cn(-c4ccccc4)nc3-c3ccc(C)cc3)C2)cc1 (stereo unspecified)	5.3	-4.1	0.0	-21.3	32.3	-10.1
O=C(O)c1ccc(N/N=C/C2=Cc3ccccc3OC2)cc1	-2.8	-0.2	nt	-108.5	11.3	24.8
O=C(N/N=C/c1c[nH]c2ccccc12)C1COc2ccccc2O1 (stereo unspecified)	48.1*	82.0*[fluorescence artefact?]	-4.0	3.3	3.7	4.4
CCN(CC)c1ccc(NC(=O)c2cc(Cl)ccc2OC)cc1	28.2	10.0	1.0	8.3	-2.3	65.8*
